Measured values from PubChem BioAssay AID1490 (National Center for Advancing Translational Sciences (NCATS), 2009).
Hit rate of the full screen: of about 310,000 compounds, about 11,000 (3.5%) were called active. Inconclusive results (about 4%) are left out. The sample holds actives, similar compounds and a random draw of the others, so the mix is not that of the screen. Calls follow the shape of the dose curve; as a rule, active = well fitted inhibition curve with a large enough effect; inconclusive = small, poorly fitted or top-dose-only effect, or another doubt; inactive = no such curve, though single readings can be large or run the other way.

Each compound was assayed against 4'-phosphopantetheinyl transferase ffp (Bacillus subtilis) (UniProt Q9F4F7) (assay: qHTS Assay for Inhibitors of Bacillus subtilis Sfp phosphopantetheinyl transferase (PPTase)). Conditions: Biochemical Sfp PPTase activity.
How it was run: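 After 15 min at room temperature with compound, 15 nM Sfp received 5 uM rhodamine-CoA plus 12.5 uM BHQ-2-ybbR (50 mM Hepes pH 7.6, 10 mM MgCl2). Rate came from the fluorescence difference over 30 min, ex 525/em 598 nm.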
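Also: the enzyme is Sfp with the accession as filed and its product quenches rhodamine fluorescence.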
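For Largest response in the series, negative = inhibition in this document: 0% = enzyme reaction without inhibitor and -100% = no enzyme wells.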
Potency is read from the fitted curve at half-maximal effect.

Potency, active:
O=C1Nc2ccccc2C12Nc1ccccc1S2 (centres undefined) 20 µM, Cc1ccc(CSCC2Nc3ccc(C(=O)N4CCN(c5ccc(F)cc5)CC4)cc3NC2=O)cc1 (centres undefined) 50.1 µM, Cc1ccc(-n2nc(-c3ccco3)cc2C(=O)NCc2cccnc2)cc1 10 µM, O=C(CSc1nnc(-c2ccco2)n1CC1CCCO1)c1ccccc1 (centres undefined) 50.1 µM, O=C1NC(c2ccncc2)Nc2sc3c(c21)CCCC3 (centres undefined) 35.5 µM, CCOC(=O)C1=C(CN2CCCCCC2)NC(=O)NC1c1cccc([N+](=O)[O-])c1 (centres undefined) 89.1 µM, CCc1ccc2c(c1)C1(NN=C(c3ccccc3)S1)C(=O)N2 (centres undefined) 8.91 µM, COc1ccc(N2CCN(C(=S)Nc3ccc(S(N)(=O)=O)cc3)CC2)cc1 11.2 µM, O=S(=O)(Nc1ccc2nc(-c3ccco3)[nH]c2c1)c1ccccc1 28.2 µM, S=c1[nH]nc2c3c4c(sc3ncn12)CCCC4 56.2 µM, C=C(C)CNC(=S)N/N=C/c1ccccc1OCC(=O)O 12.6 µM, OCCNc1nc(Nc2ccc(Cl)c(Cl)c2)nc2ccccc12 79.4 µM

Largest response in the series, negative = inhibition, inactive:
Cc1ccc(NC(=O)Cn2nnc(C(=O)NCc3ccco3)c2N)c(C)c1 -4.99%, Cc1cc(=O)[nH]c(SCC(N)=O)c1C#N -20.3%, O=[N+]([O-])c1ccc(N=Cc2c(O)ccc3ccccc23)cc1 -6.3%, CN(CC(=O)NCc1ccncc1)S(=O)(=O)c1ccc(Br)cc1 13.4%, Cc1ccc(Nc2ccccc2N)cc1 -23.1%, CC(=O)Nc1ccc(S(=O)(=O)Nc2cc(C)cn(Cc3ccc(C)cc3)c2=O)cc1 1.38%, O=C1OC(/C=C/c2ccccc2)=NC/1=C/c1ccco1 12.2%, COc1ccc2[nH]c3c(C)c4cc[n+](C)cc4c(C)c3c2c1 -11.7%, CCC(CC)COC(=O)C1=C(C)NC(=O)NC1c1ccc([N+](=O)[O-])cc1 (centres undefined) 7.14%, Cc1ccc(C(=O)N2CCC(n3nccc3NC(=O)Nc3cccc(F)c3)CC2)cn1 4.54%, O=C(Cn1cnc2ccccc21)N/N=C/c1ccco1 15.1%, CCc1ccc(NC(=O)CS(=O)CC(=O)N2CCN(c3ccccc3F)CC2)cc1 (centres undefined) 2.49%, Cc1ccc(NC(=O)CSc2nnc(CNC(=O)c3ccccc3F)o2)cc1Cl 12.4%, Cc1nnc(NCCO)c2ccccc12 13.5%, COc1ccc(-c2nc3ccccc3c(=O)n2CCc2ccc(O)cc2)cc1 -0.523%, CCOC(=O)N1CCN(S(=O)(=O)c2ccc(Br)cc2)CC1 12.6%, COc1cc(Cl)ccc1OCc1cc(C(=O)N(C)CCc2c(C)n[nH]c2C)no1 11.4%, CC1(C)C(C=C(Cl)Cl)C1C(=O)NC(O)C(=O)c1ccccc1 (centres undefined) 3.88%, N[C@@H](Cc1ccccc1)C(=O)N1CCC(C(=O)NCC(=O)Nc2ccc(F)cc2)CC1 -3.37%, CC1CCC(NS(=O)(=O)c2ccc3c(c2)n(C)c(=O)c(=O)n3C)CC1 (centres undefined) 8.22%, Cc1c(C(=O)N(C)CCc2cnn(C)c2)oc2c(F)cccc12 4.37%, COC(=O)c1cc(S(=O)(=O)NCC2CCN(Cc3ccc(Cl)cc3)CC2)cn1C 11.4%, COc1ccc(Nc2nc(-c3cccnc3)nc3ccccc23)cn1 5.49%, FC(F)(F)c1cccc(Nc2ncnc3ccccc23)c1 5.92%, CCN(CC)S(=O)(=O)c1ccc(N2CCN(C)CC2)c(NC(=O)Nc2ccccc2F)c1 9.85%, COc1ccc(CCNC(=O)c2nnc(CS(=O)(=O)c3ccccc3)o2)cc1OC 9.29%, Cc1cc(C(F)(F)F)nc(SCC(=O)Nc2nccs2)n1 -13.1%, CN(CCC1CCOCC1)C(=O)CC1C(=O)NCCN1Cc1cccc(F)c1 (centres undefined) 18.8%, CC(C)C[C@@H](COc1ccccc1)N1CCN(CC(C)C)CCC1=O 3.76%, CN(C)CCCNC(=S)N1CCN(c2nc(-c3ccccc3)cs2)CC1 -3.69%, Cc1nonc1NC(=O)c1oc2ccccc2c1C -2.27%, CCOC(=O)C1=C(CN2CCc3ccccc32)NC(=O)NC1c1ccc(Cl)cc1 (centres undefined) -11.6%, Cn1c(=O)c2c(nc(NCc3ccccc3)n2CC(N)=O)n(C)c1=O 10.1%, CC(C)C[C@@H](CC(=O)N[C@@H](CCC(=O)O)CC(=O)O)NC(=O)[C@@H]1CCCC[C@H]1NC(=O)C[C@@H](NC(=O)C[C@H](Cc1c[nH]c2ccccc12)NC(=O)[C@@H]1CCCC[C@H]1N)C(C)C -18.7%, CC(C)(C)NC(=O)C(c1ccc(Cl)cc1)N(CCO)C(=O)c1snc(C(N)=O)c1N (centres undefined) 3.24%, CCN1CCCC1CNC(=O)c1cc2cc(OC)c(OC)cc2[nH]1 (centres undefined) 18.4%, CCc1nn(CCCC(=O)Nc2ccc(C)c(C)c2)c(=O)c2cc3occc3n12 5.57%, COc1ccc(-c2nc3c(s2)CCc2onc(-c4ccc(OC)cc4)c2-3)cc1 4.62%, COC(=O)c1cccc(NS(C)(=O)=O)c1 9.77%, S=c1[nH]nc(-c2ccco2)n1/N=C/c1ccc(Br)s1 -25.9%, NCCCNCCCCN(CCCN)/[N+]([O-])=N/O -7.71%, CCCOc1ccc(C2=CSC3=NCCN23)cc1Cl 16%, Cc1n[nH]c(C)c1S(=O)(=O)N1CCCC(C(=O)Nc2ccc(Br)cc2)C1 (centres undefined) 15.6%, COC(=O)c1ccccc1NC(=S)NC(=O)c1ccccc1F 10.1%, O=C(CCC1CCCN(C(=O)c2ccc(F)c(F)c2)C1)N1CCN(c2ccccn2)CC1 (centres undefined) 7.09%, O=C(O)c1cc(S(=O)(=O)N(Cc2ccccc2)c2ccccc2)ccc1Cl 19%, CC1(C)CC(=O)C=C(Nc2ccccc2)C1 25.1%
